This excerpt belongs to a sample that is enriched for hits.
BL2 CD40 inh = inhibitors of CD40-induced NF-kB signaling, primary screen, BL2 cells, luciferase reporter, single point; CD40L-induced, 4 h; inhibition, % at 10 µM; hit rate 0.94% among 83,000;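 active = mean inhibition of at least 50% with a set share of replicates also reaching that level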;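 note: 0% = neutral control wells and 100% = IKK inhibitor VII at 50 µM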
* marks the source's active call; other numbers are inactive results; ! = not active in a repeat; [ ] = dose if it differs, or a comment.

C[C@H]1CN([C@@H](C)CO)C(=O)c2c(c3ccccc3n2C)-c2ccccc2CO[C@H]1CN(C)Cc1cccc(C(F)(F)F)c1 was read as BL2 CD40 inh 9.7[25 µM].
Screening O=C(Cc1ccccn1)N[C@H]1CC[C@@H](CCNS(=O)(=O)c2cccc(F)c2)O[C@@H]1CO returned BL2 CD40 inh 8.2[25 µM].
CN(C)C(=O)c1ccc(-c2ccccc2[C@H]2[C@H](C#N)N(C(=O)C3CC3)[C@H]2CO)cc1 was read as BL2 CD40 inh -9.8[25 µM].
For CCOC(=O)/C=C/S(=O)(=O)c1ccc(NC(C)=O)cc1 the results were BL2 CD40 inh 110.3*.
For O=C(CCCCCCCC(=O)N1CCCCCC1)N1CCCCCC1 the results were BL2 CD40 inh 4.3.
`COc1ccc2c3c(n(C)c2c1)[C@H](CO)N(C(=O)Nc1ccc(F)cc1)CC31CCN(C(=O)c2ccc3c(c2)OCO3)CC1` gave BL2 CD40 inh 65.3*[25 µM].
Screening C[C@H](CO)N1C[C@H](C)[C@H](CN(C)C(=O)c2ccncc2)OCCCC[C@H](C)Oc2ccc(NS(=O)(=O)c3cccs3)cc2C1=O returned BL2 CD40 inh -12.3[25 µM].
Screening Cc1ccc(S(=O)(=O)N(C)C[C@H]2OCCCC[C@H](C)Oc3ccc(NS(=O)(=O)c4ccc(F)cc4)cc3C(=O)N([C@@H](C)CO)C[C@H]2C)cc1 returned BL2 CD40 inh -0.5.
C[C@@H]1C[C@H]2[C@@H]3CCC4=CC(=O)C=C[C@]4(C)[C@@]3(F)[C@@H](O)C[C@]2(C)[C@@]1(O)C(=O)COP(=O)(O)O was read as BL2 CD40 inh 51.5*.
`CCc1nnc(NS(=O)(=O)c2ccc(Nc3ccc([N+](=O)[O-])c4nonc34)cc2)s1` gave BL2 CD40 inh 16.1.
`Cc1noc(C)c1S(=O)(=O)NC(=O)C1(C)CCN1C(=O)C1(c2ccc(Cl)cc2)CC1` (stereo not given) gave BL2 CD40 inh 8.6.
CC(C)NS(=O)(=O)c1ccc(CCC(=O)Nc2ccc3c(c2)OCO3)cc1 was read as BL2 CD40 inh -5.8.
CC(=O)[C@@]1(O)CCC2C3CC[C@H]4C[C@@H](O)CC[C@]4(C)C3CC[C@@]21C (stereo not given in full) was read as BL2 CD40 inh -3.9.
For CCc1ccc2oc(-c3ccc(OC)cc3)cc(=Nc3c(C)n(C)n(-c4ccccc4)c3=O)c2c1 the results were BL2 CD40 inh 50.0*.
CCS(=O)(=O)N1CCCCN2[C@H](C1)[C@@H](c1ccc(-c3ccc(C#N)cc3)cc1)[C@@H]2CO was read as BL2 CD40 inh 13.3[25 µM].
For CC1(C)CC(Nc2ccc(Nc3ccccc3)cc2)CC(C)(C)N1 the results were BL2 CD40 inh 100.1*.
`CC(=O)OC1CCC2(C)C(CCC3C4CC=C(C(C)=O)C4(C)OC(=O)CC32)C1` (stereo not given) gave BL2 CD40 inh 97.8*.
O=C(COC(=O)CNC(=O)c1ccccc1)NCc1ccc2c(c1)OCO2 was read as BL2 CD40 inh -4.7.
Screening CN(C)C(=O)c1cccc(-c2ccc3c(c2)[C@@H]2[C@@H](CCN2C(=O)c2cccc(F)c2)[C@H](CO)N3C)c1 returned BL2 CD40 inh -3.7.
For C/C=C/c1ccc2c(c1)[C@H]1[C@H](CCN1S(=O)(=O)c1cccc(F)c1)[C@@H](CO)N2 the results were BL2 CD40 inh -11.0[25 µM].
`CC(=O)NC[C@@H]1[C@H](c2ccccc2)[C@H](CO)N1C(=O)Cc1cccnc1` gave BL2 CD40 inh -10.9[25 µM].
`CCOC(=O)c1cn2nc(N3CCCC3)ccc2n1` gave BL2 CD40 inh -2.2.
For CN1C(=O)c2cc(NC(=O)Cc3cccs3)ccc2OC[C@@H]2O[C@@H](CC(=O)NCC3CCCCC3)CC[C@H]21 the results were BL2 CD40 inh 7.3[25 µM].
C/C=C/c1cnc2c(c1)C(=O)N([C@H](C)CO)C[C@@H](C)[C@H](CN(C)C(=O)C1CCOCC1)O2 was read as BL2 CD40 inh -5.7[25 µM].
O=C1C[C@@H](c2ccccc2)C(=O)N[C@@H](c2ccccc2)C/C=C\C[C@H](c2ccccc2)N1 was read as BL2 CD40 inh -9.8[25 µM].
Screening CS(=O)c1ccccc1O (stereo not given) returned BL2 CD40 inh 11.5.
Screening O=C(N[C@H]1CC[C@H](CCNS(=O)(=O)c2cccc(Cl)c2)O[C@H]1CO)c1ccc(F)cc1 returned BL2 CD40 inh 5.3.
For Cc1ccc(-n2ncc3c(N4CCN(c5ccccc5)CC4)ncnc32)c(C)c1 the results were BL2 CD40 inh 14.8.
CN1C(=O)c2cc(NC(=O)c3ccc(F)c(F)c3)ccc2OC[C@@H]2O[C@H](CC(=O)N3CCCCC3)CC[C@@H]21 was read as BL2 CD40 inh 7.5[25 µM].
CCOC(=O)c1c(C)[nH]c(C)c1C(=O)COC(=O)c1cccs1 was read as BL2 CD40 inh 2.9.
COc1ccccc1CNC(=O)C[C@@H]1C[C@@H]2c3cc(NC(=O)c4ccc5c(c4)OCO5)ccc3O[C@@H]2[C@@H](CO)O1 was read as BL2 CD40 inh 14.4[25 µM].
C[C@@H]1CN([C@@H](C)CO)C(=O)c2ccccc2-c2ccccc2CO[C@H]1CN(C)C(=O)[C@H](Cc1ccccc1)N(C)C was read as BL2 CD40 inh -4.0[25 µM].
For C[C@@H]1CN([C@@H](C)CO)C(=O)c2ccccc2-c2ccccc2CO[C@@H]1CN(C)Cc1ccccc1 the results were BL2 CD40 inh 15.0.
For C[C@@H]1CCCCO[C@H](CN(C)Cc2ccc(C(F)(F)F)cc2)[C@@H](C)CN([C@@H](C)CO)C(=O)c2cc(NC(=O)Nc3cccc4ccccc34)ccc2O1 the results were BL2 CD40 inh 51.1*[25 µM].
Screening COCC(=O)Nc1ccc2c(c1)C(=O)N(C)C[C@H](OC)[C@@H](C)CN(C(=O)c1ccncc1)[C@H](C)CO2 returned BL2 CD40 inh -3.5[25 µM].
c1ccc(CC(Nc2cccnc2)c2ccccc2)cc1 (stereo not given) was read as BL2 CD40 inh 11.4.
`c1ccc2[nH]c(-c3cscn3)nc2c1` gave BL2 CD40 inh -58.4.
Screening N#C[C@@H]1[C@H](c2ccc(-c3cccc(F)c3)cc2)[C@H](CO)N1C(=O)NC1CCCC1 returned BL2 CD40 inh 22.4[25 µM].
For CC(=O)N(CCC(Cc1ccccc1)c1ccc2c(c1)OCO2)Cc1ccccc1F (stereo not given) the results were BL2 CD40 inh 11.6.
Screening Cc1cc(C(=O)N2CCN(c3ncccn3)CC2)c(C)o1 returned BL2 CD40 inh -5.7.
`Cc1cccnc1NC(=O)c1ccc2c(c1)OCCO2` gave BL2 CD40 inh -30.2.
For CCc1nnc(NC(=O)C2Cc3ccccc3CN2S(=O)(=O)CC)s1 (stereo not given) the results were BL2 CD40 inh -19.8.
Screening CN(CC(=O)Nc1ccccc1Cl)C(=O)COC(=O)c1cccs1 returned BL2 CD40 inh 13.1.
For O=C1C=C(NCCc2cc(Br)c(O)c(Br)c2)C(=O)c2ncccc21 the results were BL2 CD40 inh 32.1.
Screening N#C[C@H]1[C@@H](c2ccc(C#Cc3cccc(F)c3)cc2)[C@@H](CO)N1C(=O)C1CCCC1 returned BL2 CD40 inh 0.6.
Screening Cc1ccc(NC(=O)CSc2nc(O)c(Cc3ccccc3)c(=O)n2-c2ccccc2)cc1 returned BL2 CD40 inh -88.3.
N#Cc1cccc(-c2ccc(C3[C@H]4CNC[C@@H]3N4Cc3ccc4c(c3)OCO4)cc2)c1 (stereo not given in full) was read as BL2 CD40 inh 74.5*!.
O=C(C1CCOCC1)N1CC(=O)N2[C@@H](CO)[C@@H](c3ccc(C#CCc4ccccc4)cc3)[C@@H]2C1 was read as BL2 CD40 inh 5.3[25 µM].
`C[C@H]1CCCCO[C@H](CN(C)C(=O)C2CCCCC2)[C@@H](C)CN([C@@H](C)CO)C(=O)c2cc(NS(=O)(=O)c3ccccc3)ccc2O1` gave BL2 CD40 inh 14.2[25 µM].
Screening C[C@]12CCC(=O)C=C1CC[C@@H]1[C@@H]2[C@@H](O)C[C@@]2(C)[C@H]1CC[C@]2(O)C(=O)COC(=O)CCC(=O)O returned BL2 CD40 inh 24.4.

High-throughput results: PubChem BioAssay, Broad Institute
